Assay outcomes (PubChem)
The entries come from a sample that favours hits as a whole.
ST2 inh = IL1RL1 inhibition; 78,000 compounds, 2.3% hits; AID 1259354; inhibition, % for hits at 17 µM; AlphaLISA ST2-Fc/biotin-IL-33 interaction, 1 h; Q01638; in the data active = inhibition above about 30%
Of the large screens only hits and unclear results are named; the others gave an inactive call.

CN1C[C@@H](NC(=O)c2ccco2)C[C@H]1c1nc(-c2cccnc2)no1	ST2 inh 49%
O=C(CSc1n[nH]c(-c2ccccc2)n1)c1ccc(F)cc1	none
CCOC(=O)c1cccnc1-c1cccc2ccnn12	none
Cc1ccc(-c2csc(/C(C#N)=C/c3cccnc3)n2)c(C)c1	ST2 inh 34.0%
COC1CCN(S(=O)(=O)N2CCNC(C(=O)O)C2)CC1 (stereo not drawn)	none
CCC1CCCCN1CCCNc1ncnc2nc[nH]c12 (stereo not drawn)	none
COc1cc(CN2CCN(c3ccccc3C)CC2)c([N+](=O)[O-])cc1OC	none
COc1cc(C=Nc2c(C)n(C)n(-c3ccccc3)c2=O)cc([N+](=O)[O-])c1O	none
Nc1ccc(Cl)c2c1C(=O)c1ccccc1C2=O	ST2 inh 42.0%
O=C(Cc1ccccc1)N(c1ccc(Br)cc1)C1C=CS(=O)(=O)C1 (stereo not drawn)	none
COc1ccc(N=C2NC(=O)C(CO)(CO)S2)cc1	none
O=C1CCCC2=C1C(c1ccccc1Cl)Nc1ccccc1N2 (stereo not drawn)	none
COC(=O)C1=C(NC(=O)c2ccc(Cl)cc2)CCS1	none
O=C(CSc1ncn[nH]1)Nc1cc(C(F)(F)F)ccc1Cl	none
Cc1[nH]n(-c2ccccc2)c(=O)c1C=Nc1cccc(N)c1	none
Cc1ccc2[nH]c(CNC(C)c3cnn(-c4cccc(F)c4)c3C)c(C)c2c1 (stereo not drawn)	ST2 inh 32.0%
CCCCOc1ccc(OCCCC)c2c1nc(-c1ccccc1NC)c(=O)n2C	ST2 inh 69%
CCOc1ccc(C2=C/C(=C/c3ccccc3OC)C(=O)O2)cc1	ST2 inh 46.0%
COC(=O)C1=C(NC(=O)c2cc(Cl)ccc2Cl)CCS1	none
O=[N+]([O-])c1ccc(CN2C[C@H](O)C[C@H]2c2nc(-c3ccc(C(F)(F)F)cc3)no2)cc1	none
CC1CCN(CCCNC(=O)CSc2cc(=O)n(C)c3ccccc23)CC1	none
O=C1C[C@@H]2CCN(C(=O)NC3CCCCC3)C[C@@H]2CCN1CCN1CCNC1=O	none
Cc1cccc(CN2CCC(O)(c3ccc4oc(C(=O)N(C)Cc5cscn5)cc4c3)CC2)c1	none
c1ccc2oc(CN3Cc4[nH]cnc4C[C@H]3c3nc(-c4ccc5c(c4)OCO5)no3)cc2c1	ST2 inh 61%
O=C(CN1C(=O)/C(=C\c2ccc(Cl)cc2)Sc2ccccc21)N1CCOCC1	none
COc1ccc(Br)c(C2Oc3nc(SC)nnc3-c3ccccc3N2C(C)=O)c1 (stereo not drawn)	none
Cc1ccc(CSc2n[nH]c(N)n2)c(C)c1	none
CCn1nc(-c2ccccn2)nc2c(=O)n(C)c(=O)nc1-2	none
CCOC(=O)c1ccc(Nc2ncnc3c2cnn3-c2ccc(Cl)cc2)cc1	none
CCC(C)n1c(Cc2ccc(O)cc2)n[nH]c1=O (stereo not drawn)	ST2 inh 33%
Cn1nc(-c2ccc(Cl)cc2)c2cc(C(=O)NCc3ccc4c(c3)OCO4)sc21	none
CCOC(=O)c1c(NC(=O)c2ccc(Br)o2)sc(C)c1C	none
N#Cc1c([N+](=O)[O-])cc([N+](=O)[O-])cc1S(=O)(=O)Cc1ccccc1	none
COc1cc(NC(=O)CCC2CCCN(C(=O)C3=CCCCC3)C2)cc(OC)c1 (stereo not drawn)	none
CC(C)OCCCNC(=O)CN1CCN(Cc2ccc(F)cc2Cl)C1=O	none
NC(=O)[C@H](CC1CCCCC1)NC(=O)[C@@H]1CN(S(=O)(=O)c2ccccc2)CCN1C(=O)C1CCCCC1	none
COc1ccc(CN2C[C@H](O)C[C@H]2c2nc(CS(=O)(=O)c3ccc(C)cc3)no2)cc1	none
COc1cc(/C=C2\C(=O)N(c3cccc(C(=O)O)c3)N=C2C)cc([N+](=O)[O-])c1O	none
COc1ccc(CNC(=O)c2ccc3c(c2)ncn3C2CCCC2)c(OC)c1	none
O=Cc1cccn1-c1ncnc2sc3c(c12)CCCC3	none
CCOC(=O)N1CCN(C2CCCN(C(=O)c3ccc(CSC)o3)C2)CC1 (stereo not drawn)	none
O=C1C(Nc2ccccc2)=CC(c2ccccc2[N+](=O)[O-])N1c1ccccc1 (stereo not drawn)	ST2 inh 30.0%
NC(=O)c1ccc(NC(=O)C2CCN(C(=O)Cc3ccccc3)CC2)cc1	none
COc1cc2oc(=O)ccc2cc1CC=C(C)C	none
CC(=O)NC(CC(=O)c1ccc(Cl)cc1Cl)C(Cl)(Cl)Cl (stereo not drawn)	none
COC(=O)[C@@H]1CN(C(=O)c2cccc(F)c2)CCN1C(=O)c1cccnc1	none
CN(C)c1ccc(Nc2cccc3nccnc23)cc1	ST2 inh 84%
CN1C[C@@H](NC(=O)Nc2cccc(F)c2)C[C@H]1c1nc(-c2cccnc2)no1	none
Cc1ccc(NC(=O)c2cccc(F)c2)cc1[N+](=O)[O-]	none
COCCOC(=O)C1=C(C)N=C2SCCC(=O)N2C1c1ccc(C)cc1 (stereo not drawn)	none
O=C(O)CCN(CCC(=O)O)c1nnc(-c2ccccc2)o1	none
